Bioassay records as filed in PubChem BioAssay.
ClpP mod = qHTS Assay for Activators of ClpP | ATP-dependent Clp protease proteolytic subunit (Bacillus subtilis (strain 168)), P80244 | purified B. subtilis ClpP, FRET peptide cleavage, 20 min | Potency, µM (highest dose often 57.5 µM), for inactives: at the highest dose activity change, negative = active | 1.9% of 340,000 active | AID 651965, 2013; active = well fitted falling curve with a large enough effect; inconclusive = small, poorly fitted or top-dose-only effect; inactive = no such curve, though single readings can be large or run the other way; note: potency is the fitted concentration of half-maximal effect; the source files actives as falling curves though it sought activators and does not explain the sign; nearly all actives have a fitted effect of over 65% in size
Target sequence (P80244 whole entry, looked up): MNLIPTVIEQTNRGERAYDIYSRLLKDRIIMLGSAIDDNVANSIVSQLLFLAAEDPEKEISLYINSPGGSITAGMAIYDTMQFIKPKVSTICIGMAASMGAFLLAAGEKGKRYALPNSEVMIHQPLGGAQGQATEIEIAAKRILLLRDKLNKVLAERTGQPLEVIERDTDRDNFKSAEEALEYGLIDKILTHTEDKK
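FRET quenching reversal measured ClpP activation: 10 microg/mL B. subtilis ClpP at pH 8 with the FRET-FV decapeptide, read at 430 nm after 320 nm excitation. The 20-min minus 0-min signal was scaled between DMSO/no-enzyme wells and ADEP (5.8 microM final).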
IL-1B inflam inh = qHTS for Inhibitors of Inflammasome Signaling: IL-1-beta AlphaLISA Primary Screen; THP-1 LPS/ATP IL-1B secretion, AlphaLISA, 16 h; active compounds read low; activity change, % at 57.5 µM; 4.7% of 360,000 active; AID 743279, 2014; in the data active = activity change below about -50%; inconclusive = mostly about -30% to -49%; note: % is set by controls: 0 for no effect and ±100 for the full control effect
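THP-1 cells pretreated 1 hr with compounds (up to 57.5 uM final), then stimulated with LPS (250 ng/mL final) plus ATP (1.25 mM final); secreted IL-1B measured by AlphaLISA after 16 hr, decreased signal indicating inhibition.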
TDP1 cell CPT = qHTS for Inhibitors of human tyrosyl-DNA phosphodiesterase 1 (TDP1): qHTS in cells in presence of CPT. chicken DT40 Tdp1-/-;hTDP1 cells + 20 nM CPT, ATP luminescence, 48 h. 12% of 420,000 active. Potency, µM (doses to about 46.2 µM), for inactives: at the top dose activity change, negative = growth inhibition, hits mostly inhibitors. AID 686979, 2013; note: potency is the fitted concentration of half-maximal effect; % is set by controls: 0 for no effect and ±100 for the full control effect; nearly all actives have a fitted effect of over 55% in size
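Chicken DT40 Tdp1-/- cells stably complemented with human TDP1 were seeded at 400 cells/well in medium containing 20 nM camptothecin, exposed to pin-transferred compounds, and grown at 37 °C for at least 48 hr. Viability was read as ATP luminescence.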
D3 ag = qHTS of D3 Dopamine Receptor Agonist: qHTS; D(3) dopamine receptor (Homo sapiens), P35462; max activation, %; 0.58% of 410,000 active; D3R DiscoveRx beta-arrestin cells, luminescence, 90 min; in the data active = max activation above about 30%; note: 0% is about no effect
Target sequence (P35462 whole entry, looked up): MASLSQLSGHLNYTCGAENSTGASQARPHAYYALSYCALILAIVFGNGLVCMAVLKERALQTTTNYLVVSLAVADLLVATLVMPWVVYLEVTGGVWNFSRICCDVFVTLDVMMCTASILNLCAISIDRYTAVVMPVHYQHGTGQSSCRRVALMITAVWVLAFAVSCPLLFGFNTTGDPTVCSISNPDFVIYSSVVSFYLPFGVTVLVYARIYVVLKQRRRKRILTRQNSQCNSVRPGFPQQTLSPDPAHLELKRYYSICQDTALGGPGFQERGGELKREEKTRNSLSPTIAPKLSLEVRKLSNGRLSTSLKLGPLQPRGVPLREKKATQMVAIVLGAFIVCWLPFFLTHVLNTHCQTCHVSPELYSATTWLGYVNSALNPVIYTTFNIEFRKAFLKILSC
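Agonist-mode cell screen: cells plated at 1500/well and incubated overnight at 37 °C, then exposed to library compounds for 90 min at 37 °C. Detection reagent was added for 30–60 min at room temperature, and luminescence was read.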
DRD3 antagonist = qHTS of D3 Dopamine Receptor Antagonist: qHTS; D3R cells, DiscoveRx beta-arrestin luminescence, antagonist mode; active compounds read low; max response, negative = inhibition, %; 2.5% of 360,000 active; in the data active = max response below about -50%; inconclusive = no clear call, values can overlap the other calls; note: % is set by controls: 0 for no effect and ±100 for the full control effect
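Cells expressing the human receptor were seeded at 1500 cells/well, incubated overnight at 37 degrees C in 5% CO2, then exposed to library compounds with dopamine controls for 90 minutes at 37 degrees C before luminescent detection.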
TDP1 cell noCPT = qHTS for Inhibitors of human tyrosyl-DNA phosphodiesterase 1 (TDP1): qHTS in cells in absence of CPT; DT40 Tdp1-/- hTDP1 cells, no CPT, ATP luminescence, 48 h; AID 686978, 2013; 15% of 420,000 active; Potency, µM (doses to about 46.2 µM), for inactives: at the highest dose activity change, negative = growth inhibition, usual class: inhibitors; note: potency is the fitted concentration of half-maximal effect; % is set by controls: 0 for no effect and ±100 for the full control effect; nearly all actives have a fitted effect of over 55% in size
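Growth of hTDP1-complemented DT40 Tdp1-knockout cells is measured by ATP luminescence after at least 48 hr compound exposure at 37 °C, with DMSO substituting for the 20 nM CPT used in the parallel screen.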
Active calls of the source: *; [ ] = remark or other dose. Most compounds without a hit are left out; they make up all but 21% or so of the library. Unless noted, calls come from the whole dose curve; as a rule, active = well fitted inhibition curve with a large enough effect; inconclusive = small, poorly fitted or top-dose-only effect; inactive = flat fitted curve, though single readings scatter.

How did c1nnc(-c2ccc3c(c2)OCO3)o1 do in these assays?
IL-1B inflam inh: -2; TDP1 cell CPT: 6%; D3 ag: 5; DRD3 antagonist: 6; TDP1 cell noCPT: -8%

Results for CCCCN(C(=O)CCC(=O)Nc1cc(C)on1)C(C(=O)NC1CCCC1)c1ccc(OCC)cc1 (configuration not stated) ?
IL-1B inflam inh: -16; TDP1 cell CPT: inconclusive; D3 ag: 2; DRD3 antagonist: 4; TDP1 cell noCPT: 16µM*

How did COCCN(C(=O)c1ccco1)c1nc(-c2ccc(OC)cc2)cs1 do in these assays?
ClpP mod: 0%; IL-1B inflam inh: 24; TDP1 cell CPT: 26µM*; D3 ag: -3; DRD3 antagonist: 149; TDP1 cell noCPT: 16µM*

Results for NCC1CCCCC1CC(=O)O (configuration not stated) ?
TDP1 cell CPT: -16%; TDP1 cell noCPT: -3%

What do the screens show for `COc1ccc2cc3c(N)nn(C(=O)c4ccccc4[N+](=O)[O-])c3nc2c1`?
ClpP mod: 28µM*; TDP1 cell CPT: 2.6µM*; D3 ag: -3; DRD3 antagonist: -14; TDP1 cell noCPT: 2.3µM*

How did COc1ccccc1-n1c(=O)c(C#N)c(-c2ccc([N+](=O)[O-])cc2)c2cc(C(=O)c3ccccc3O)cnc21 do in these assays?
ClpP mod: 0%; IL-1B inflam inh: -6; TDP1 cell CPT: -12%; D3 ag: 0; DRD3 antagonist: -5; TDP1 cell noCPT: 5%

Results for Cc1ccc(NS(=O)(=O)c2ccc3[nH]c4c(c3c2)CCCCCC4)cc1C ?
ClpP mod: -25%; TDP1 cell CPT: inconclusive; D3 ag: -2; TDP1 cell noCPT: 16µM*

How did Cc1ccc(SCCN2CCN(CCc3ccccc3)CCC2=O)cc1 do in these assays?
ClpP mod: -2%; IL-1B inflam inh: -1; TDP1 cell CPT: 16µM*; D3 ag: -68; DRD3 antagonist: -59*; TDP1 cell noCPT: 16µM*

How did CC(C)Oc1ccc(S(=O)(=O)N2CCCCC2)cc1NC(=O)C1CCC1 do in these assays?
ClpP mod: -1%; IL-1B inflam inh: -6; TDP1 cell CPT: inconclusive; D3 ag: -12; DRD3 antagonist: -4; TDP1 cell noCPT: inconclusive

How did CC1(C)CC(=O)CC(C2(O)C(=O)N(Cc3ccccc3)c3ccccc32)O1 (configuration not stated) do in these assays?
ClpP mod: -2%; IL-1B inflam inh: 21; TDP1 cell CPT: 2.6µM*; D3 ag: -13; DRD3 antagonist: inconclusive; TDP1 cell noCPT: 1.8µM*

Results for COC(=O)c1cc(C)nc2c1C(=O)C(=O)C=C2N1CCOCC1 ?
IL-1B inflam inh: -100*; TDP1 cell CPT: 3.3µM*; D3 ag: 0; DRD3 antagonist: -100*; TDP1 cell noCPT: 1µM*

Results for COc1ccc(CN2CCCC(CO)(Cc3ccc(F)cc3)C2)c(OC)c1OC (configuration not stated) ?
ClpP mod: 0%; IL-1B inflam inh: -16; TDP1 cell CPT: 15µM*; D3 ag: -13; DRD3 antagonist: 8; TDP1 cell noCPT: inconclusive

Results for O=c1cc(-c2ccccc2Cl)oc2c([N+](=O)[O-])c(O)cc(O)c12 ?
ClpP mod: 0%; IL-1B inflam inh: -74*; TDP1 cell CPT: 23µM*; D3 ag: -1; DRD3 antagonist: 45; TDP1 cell noCPT: 26µM*

Results for CCN1CCN(c2cc3c(nn2)Oc2ccccc2N3C)CC1 ?
ClpP mod: 28µM*; IL-1B inflam inh: -12; TDP1 cell CPT: inconclusive; D3 ag: -9; DRD3 antagonist: -14; TDP1 cell noCPT: inconclusive

How did Cc1ccccc1C(=O)Nc1nnc(-c2cccnc2)o1 do in these assays?
IL-1B inflam inh: 18; TDP1 cell CPT: -1%; D3 ag: -4; DRD3 antagonist: 4; TDP1 cell noCPT: -3%

What do the screens show for `COc1ccc(C2NCCc3sccc32)cc1` (configuration not stated)?
IL-1B inflam inh: 0; TDP1 cell CPT: 4%; D3 ag: 73*; DRD3 antagonist: 11; TDP1 cell noCPT: -2%

Results for CN(C(=O)NCc1noc2ccccc12)c1cccc(Cl)c1 ?
ClpP mod: 121%; TDP1 cell CPT: -28%; D3 ag: -2; TDP1 cell noCPT: -24%

Results for ClC(Cl)(Cl)c1nc(N/N=C/c2ccncc2)c2ccccc2n1 ?
IL-1B inflam inh: 11; TDP1 cell CPT: -18%; D3 ag: 4; DRD3 antagonist: 53; TDP1 cell noCPT: inconclusive

Results for CCNC(=O)C1CCCN(c2nc(C)cc(C)n2)C1 (configuration not stated) ?
ClpP mod: 4%; IL-1B inflam inh: 0; TDP1 cell CPT: 2%; D3 ag: 1; DRD3 antagonist: 23; TDP1 cell noCPT: 4%

How did O=C(Nc1ccc([N+](=O)[O-])cc1)OC1CCS(=O)(=O)C1 (configuration not stated) do in these assays?
ClpP mod: 0%; IL-1B inflam inh: 35; TDP1 cell CPT: -16%; D3 ag: -5; DRD3 antagonist: -18; TDP1 cell noCPT: -22%

What do the screens show for `C[C@H](NC(=O)c1[nH]cnc1C(=O)N[C@@H](C)CO)c1ccccc1`?
ClpP mod: -5%; IL-1B inflam inh: 3; TDP1 cell CPT: 6%; D3 ag: 1; DRD3 antagonist: 6; TDP1 cell noCPT: 4%

Results for Cc1nc(OCc2c(C)noc2C)c2ccccc2n1 ?
IL-1B inflam inh: 20; TDP1 cell CPT: 1%; D3 ag: 2; DRD3 antagonist: 4; TDP1 cell noCPT: -3%

Results for CN(CC(=O)Nc1cccc(F)c1)C(=O)CCCn1c(=O)oc2ccccc21 ?
IL-1B inflam inh: 29; TDP1 cell CPT: inconclusive; D3 ag: 13; DRD3 antagonist: -4; TDP1 cell noCPT: -4%

Results for COc1c(C)cc(C(=O)C2CCCN(C(=O)c3snnc3C)C2)cc1C (configuration not stated) ?
IL-1B inflam inh: 9; TDP1 cell CPT: 18%; D3 ag: -1; DRD3 antagonist: 3; TDP1 cell noCPT: -17%

Results for O=C(NCCCc1nc2ccccc2n1CCOc1ccccc1)C1CCCCC1 ?
ClpP mod: 1%; TDP1 cell CPT: -28%; TDP1 cell noCPT: -26%

How did CC(=O)N1CCN(C(=O)COC(=O)CNC(=O)c2ccccc2C)CC1 do in these assays?
ClpP mod: 1%; IL-1B inflam inh: 0; TDP1 cell CPT: 20%; D3 ag: 3; DRD3 antagonist: 20; TDP1 cell noCPT: -1%
